Screening results: PubChem, National Center for Advancing Translational Sciences (NCATS)
Rows were chosen to be rich in hits. Some 20% of all compounds tested hit in one or more screens of this group.
Cycloheximide cs = counter-screen for Shiga toxin inhibitors: cycloheximide protein synthesis inhibition; hit rate 12% among 300,000; max response, %; cell reporter, cycloheximide protein synthesis inhibition counterscreen; in the data active means max response mostly above about 13%, no sharp cut-off; inactive means mostly below about 14%; further: read at 38.3 µM for the half of the compounds with a filed dose; 0% is about no effect
Pf growth 96h = P. falciparum growth inhibition at 96 hours | AID 504834 | Potency, µM (top dose mostly 28.7 µM), for the others: at the highest dose activity change, negative = inhibition, usual class: inhibitors | hit rate 6.9% among 320,000 | P. falciparum luciferase reporter growth, 96 h; further: potency means the concentration at half of the fitted maximal effect; on the % scale 0 is the no-effect control and ±100 the full control effect
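Two-generation exposure (96 h) targets delayed-death phenotype. Reporter parasites carrying integrated firefly luciferase, in red cells at 2% hematocrit and 0.05% parasitemia final, kept at 37 C, 5% CO2; luminescence loss indicates inhibition.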
Pf growth 48h = P. falciparum growth inhibition at 48 hours (one generation); AID 504832; hit rate 5.9% among 310,000; P. falciparum luciferase growth in erythrocytes, 48 h; Potency, µM (top dose mostly 28.7 µM), inactives show top-dose activity change, negative = inhibition, most hits filed as inhibitors; further: potency means the concentration at half of the fitted maximal effect; on the % scale 0 is the no-effect control and ±100 the full control effect
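Luciferase-expressing parasites in RBCs, 2% Hct / 0.1% parasitemia final; RPMI 1640 + 0.5% Albumax; 37 C, 5% CO2, one generation; luminescence read-out, lower signal = inhibition.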
HCMV inh = inhibitors of human cytomegalovirus; hit rate 4.5% among 410,000; AID 1259415; activity change, negative = inhibition, % at 57.5 µM; HFF cells, HCMV-luciferase reporter, 72 h; hits give low values; in the data active means activity change below about -60%; inconclusive means no clear call, values can overlap the other calls; inactive means above about -39%; further: on the % scale 0 is the no-effect control and ±100 the full control effect
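Human foreskin fibroblasts infected with luciferase-reporter HCMV at MOI 1 PFU/cell, compounds at two doses. Luciferase measured 72 h post infection; normalized to buffer-only basal and Salinomycin (10uM) controls.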
Shiga inhibitor = Shiga toxin inhibition; hit rate 9.2% among 290,000; inhibition, % at 38.7 µM; Vero cells, Shiga toxin protein synthesis inhibition reporter; in the data active means inhibition mostly above about 28%, no sharp cut-off; inactive means mostly below about 43%; further: 0% is about no effect
* = called active by the depositor; ? = inconclusive; · = no result given; [ ] = remark or other dose. Unless noted, the call rests on the fitted dose curve; in most records, active means well fitted inhibition curve with a large enough effect; inconclusive means small, poorly fitted or top-dose-only effect, or another doubt; inactive means no such curve, though single readings can be large or run the other way.

SMILES | Cycloheximide cs | Pf growth 96h | Pf growth 48h | HCMV inh | Shiga inhibitor
C=Cc1ccc(Cn2nc(-c3ccccc3)ccc2=O)cc1 | 9 | 24% | -7% | 3 | 8
CCCc1cc(=O)oc2cc(OCc3ccc(C(=O)O)cc3)ccc12 | 47* | ? | 26% | -7 | 130*
O=C(COc1ccc2c3c(c(=O)oc2c1)CCC3)N1CCCCC1 | 25* | 36% | 28% | 2 | 86*
Cc1cccc(C)c1NC(=O)c1sc(-n2nc(C)c(Cc3ccc4c(c3)OCO4)c2C)nc1C | · | · | · | 6 | ·
Cc1nn2c(Nc3ccc(F)cc3)c3c(nc2c1-c1ccccc1)CCC3 | -2 | ? | ? | -36 | 22
O=C(OCC(=O)N1CCCC1=O)c1ncc(Cl)c(Cl)c1Cl | · | 37% | 45% | -5 | ·
O=C(NCc1ccccc1)c1ccc(Cn2c(=O)c3cccn3c3cccnc32)cc1 | · | · | · | 17 | ·
CCOc1ccc(-c2cc(C(=O)OC)[nH]n2)cc1 | 43* | 3% | 92% | -8 | 89*
CCc1cccc(NC(=O)c2cc(S(=O)(=O)N3CCCCC3)ccc2N2CCOCC2)c1 | · | · | · | 4 | ·
CCC(=O)NC(=S)Nc1ccc(Cl)cn1 | 26 | -14% | 8% | ? | 5
CC(C)(C)c1cc(NC(=O)COC(=O)c2ccc3c(=O)n4c(nc3c2)CCC4)n(-c2ccccc2)n1 | 16* | 6% | 2% | 24 | 29
O=C1Cc2ccccc2C(=O)N1c1ccccc1 | -5 | 42% | 21% | 33 | -1
Cc1ccc(C)c(N(C)S(=O)(=O)c2ccc3[nH]cc(C(=O)NCCN4CCOCC4)c(=O)c3c2)c1 | -3 | · | ? | 21 | -6
CC1(C)N=C(N)N=C(N)N1c1ccc(OCCCOc2ccccc2)c(Cl)c1 | -6 | 0.023µM* | 0.026µM* | -100* | -12
Cc1ccc(Sc2ncccc2C(=O)NCC(c2ccc(F)cc2)N2CCOCC2)cc1C (configuration not stated) | · | ? | 12µM* | -33 | ·
CN(C)C(=O)c1ccc(-c2cc(C(F)(F)F)nn2C)s1 | 39* | 103% | 198% | 27 | 53*
CCC(CO)NCc1ccc(OC2CCCC2)cc1 (configuration not stated) | 3 | 49% | -20% | -38 | -5
CC(C)C[C@@]12C(=O)N(c3cccc(Cl)c3)C(=O)N1[C@H](c1ccc(F)cc1)[C@@H]1C(=O)N(C3CCCCC3)C(=O)[C@@H]12 | · | ? | 4.1µM* | -19 | ·
Cc1cc(Oc2nc3ccccn3c(=O)c2/C=C(\C#N)C(=O)NC2CCS(=O)(=O)C2)ccc1Cl (configuration not stated) | 0 | ? | ? | -66* | -7
O=C(O)c1cnc(-c2ccccc2)nc1Sc1ccccc1Cl | 1 | 88% | 9% | 43 | -5
Cc1ccc(Cl)cc1-n1c(=O)c2sc3ccccc3c2n(Cc2ccccc2)c1=O | · | · | · | 3 | ·
CCCCn1c(SCc2cc(=O)n3ccsc3n2)nc2cc(C(=O)OC)ccc2c1=O | -3 | ? | ? | · | 8
COC(=O)N/N=C(\C)c1cccs1 | 11* | 11% | 0% | 32 | 17
Cc1cc(Br)c(NC(=O)CSc2n[nH]c(N)n2)c(Br)c1 | · | · | · | 12 | ·
CN(Cc1nc2ccccc2c(=O)[nH]1)C(=O)c1cccc(S(=O)(=O)N2CCc3ccccc32)c1 | · | · | · | -67* | ·
SMILES | Cycloheximide cs | Pf growth 96h | Pf growth 48h | HCMV inh | Shiga inhibitor
COc1ccc(NC(=O)N2CCN(C(=O)C(Cc3ccc(F)cc3)NC(C)=O)CC2)cc1 (configuration not stated) | 9.7* | 27% | 4% | 22 | 35
CCCn1cnc2cc(NCc3ccc(Br)cc3)ccc21 | 29* | -2% | -62% | 3 | 64*
OCC1(Cc2ccccc2)CCN(Cc2cnc(-c3ccc(Cl)cc3)nc2)CC1 | 39* | 32% | ? | -67* | 91*
COc1cccc2cc(C(=O)NCCc3ccccc3)oc12 | -9 | 32% | 8.3µM* | 90 | -22
COc1ccc(CNC(=O)CN2C(=O)c3cccnc3Oc3ccc(C)cc32)cc1 | · | · | · | 0 | ·
O=C(NCCCO)C(=O)c1c(-c2ccccc2)cc2ccccn12 | 5 | 9% | 3% | -3 | -9
C#CCOCCOCCOCCNc1nc(N2CCN(C(=O)CCCCCCCCCCNC(=O)[C@H]([C@@H](C)CC)n3cc(CCCCCN)nn3)CC2)nc(N2CCN(C(=O)CCCCCCCCCCNC(=O)[C@H](CO)n3cc(CCCCCN)nn3)CC2)n1 | · | ? | 13µM* | · | ·
COC1=C/C(=C/c2c(O)c(C#N)c3ccccn23)C=CC1=O | 56* | 162% | 143% | 71 | 73*
COc1cc(NC(=O)COC(=O)CCCC2=NS(=O)(=O)c3ccccc3N2)cc(OC)c1 | -5 | 24% | 0% | -21 | -10
CC(C)CCOC(=O)/C(=C/c1ccco1)NC(=O)/C=C/c1ccccc1 | 20* | 4.1µM* | ? | -30 | 51
CC(=O)Nc1ccc(S(=O)(=O)N2CCN(CCc3ccccc3)CC2)cc1 | -3 | ? | 10% | -4 | -10
COc1cccc(CN2CCN(c3ccc(F)cc3)CC2)c1OC | · | · | · | 10 | ·
CC(C)(C)C(=O)NNc1nc(-c2ccccc2)c2cc(Br)ccc2n1 | -4 | -2% | 21% | -35 | 8
CC(C)N1C(=O)S/C(=C/c2cccnc2)C1=O | 20* | ? | ? | -29 | 6
COc1cc(NC(=S)NC2CC2)c(OC)cc1Cl | -5 | 11% | 5% | -81* | -3
Cc1ccsc1C(=O)N/N=C/C=C/c1ccccc1[N+](=O)[O-] | 30* | 89% | · | -25 | 117*
O=C(CCSCc1ccccc1Cl)NCCc1ccccc1 | · | · | · | 0 | ·
Cc1ccc(CC(=O)Nc2ccc(Cl)cn2)cc1 | 41* | 152% | 68% | -40 | 70*
COc1ccccc1C1CC(c2cccs2)=Nc2ccccc2S1 (configuration not stated) | 70* | 10µM* | · | 17 | 97*
COc1cc(OC)cc(N2CCN(S(=O)(=O)c3ccc(-n4cnnn4)cc3)CC2)c1 | -6 | ? | 18% | 0 | -5
Cn1cc(C[C@H](C(=O)O)N2C(=O)c3ccc(C(=O)O)cc3C2=O)c2ccccc21 | 2 | ? | ? | · | 3
Cc1ccc(-c2nnc(Nc3cccc(O)c3)c3ccccc23)cc1S(=O)(=O)N1CCN(C)CC1 | · | · | · | -30 | ·
O=C(Nc1ccccc1)Nc1nnc(Cc2ccccc2F)s1 | 2 | ? | 0% | 60 | -2
O=C(/C=C/c1ccccc1F)N1CCN(c2ccccn2)CC1 | 17* | -20% | ? | 42 | 24
C#CCOCCOCCOCCNc1nc(N2CCN(C(=O)[C@H]([C@@H](C)CC)n3cc([C@@H](N)Cc4ccc(O)cc4)nn3)CC2)nc(N2CCN(C(=O)[C@H]([C@@H](C)CC)n3cc([C@@H](N)CC(C)C)nn3)CC2)n1 | -5 | 1.5µM* | 1.9µM* | 27 | -4
Cc1cc(C)cc(C(=O)n2nc(C)c(S(=O)(=O)N3CCCCCC3)c2C)c1 | · | · | · | -8 | ·
